High-throughput results from PubChem.
MARV entry inh – Marburg virus entry inhibition; Marburg virus pseudotyped entry inhibition, cell reporter; Potency, µM (highest dose often 37.8 µM), for inactives: at the highest dose activity change, negative = inhibition, actives largely listed as inhibitors; 300,000 tested, 1.8% active; calls by dose curve; tested in HEK293 cells; further: potency means the concentration at half of the fitted maximal effect; on the % scale 0 is the no-effect control and ±100 the full control effect
CHX counter – counter-screen for Shiga toxin inhibitors: cycloheximide protein synthesis inhibition. max response, %. AID 2314. cell reporter, cycloheximide protein synthesis inhibition counterscreen. 300,000 tested, 12% active; in the data active means max response mostly above about 13%, no sharp cut-off; inactive means mostly below about 14%; further: read at 38.3 µM for the half of the compounds with a filed dose; 0% is about no effect
FMDV antiviral – foot and mouth disease virus antiviral activity. FMDV antiviral cell-based qHTS. Potency, µM (series often up to 57.9 µM), for inactives: top-dose activity change, negative = inhibition, actives largely listed as inhibitors. 410,000 tested, 1.2% active. AID 1159524; calls by dose curve; tested in HEK293T cells; further: read-out not given here; potency means the concentration at half of the fitted maximal effect; on the % scale 0 is the no-effect control and ±100 the full control effect; nearly all actives have a fitted effect of over 45% in size
LASV entry inh – inhibitors of Lassa virus binding or cell entry; Potency, µM (series often up to 37.9 µM), for the others: top-dose activity change, negative = inhibition, hits mostly inhibitors; Lassa virus pseudotype entry inhibition, cell reporter; 300,000 tested, 1.2% active; calls by dose curve; tested in HEK293 cells; further: potency means the concentration at half of the fitted maximal effect; on the % scale 0 is the no-effect control and ±100 the full control effect; nearly all actives have a fitted effect of over 50% in size
HCV inh – inhibitors of hepatitis C virus infection | Huh7.5.1 HCVcc-Cre infection, luciferase reporter, 44 h | 340,000 tested, 3.4% active | Potency, µM (series often up to 41.8 µM), for inactives: at the highest dose activity change, negative = inhibition, hits mostly inhibitors; active means well fitted inhibition curve with a large enough effect; inconclusive means small, poorly fitted or top-dose-only effect, or another doubt; inactive means no such curve, though single readings can be large or run the other way; further: potency means the concentration at half of the fitted maximal effect; on the % scale 0 is the no-effect control and ±100 the full control effect
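A cell-based infection assay in which seeded cells (1,000 per well) receive test compound after 4 h, are inoculated with HCVcc-Cre at approximately 0.5 moi, and are incubated 44 h before luminescence detection.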
Shiga toxin inh – Shiga toxin inhibition; Vero cells, Shiga toxin protein synthesis inhibition reporter; inhibition, % at 38.7 µM; 290,000 tested, 9.2% active; in the data active means inhibition mostly above about 28%, no sharp cut-off; inactive means mostly below about 43%; further: 0% is about no effect
* marks the source's active call; other numbers are inactive results; ? = inconclusive; . = no result given; [ ] = remark or other dose. Only some compounds are listed: those with a hit (about 13% of all), similar ones and a draw of the others.

SMILES	MARV entry inh	CHX counter	FMDV antiviral	LASV entry inh	HCV inh	Shiga toxin inh
CCN(CC)S(=O)(=O)c1cccc(-c2nnc(SCc3nc4ccccc4s3)o2)c1	?	23*	0%	?	7.1µM*	82
Cc1nn(-c2cc(C(F)(F)F)ccc2Cl)c2nc(C(F)(F)F)[nH]c(=O)c12	9%	-1	-26%	1%	33%	-3
O=C(CN1C(=O)c2ccccc2S1(=O)=O)c1ccc2c(c1)OCCO2	.	-5	3.5µM*	.	23%	-20
COC(=O)c1sccc1NC(=O)CSc1cccc(Cl)c1Cl	26%	12*	-4%	10%	-13%	27
CCCS(=O)(=O)N1CCCC(C(=O)Oc2ccc(OC)cc2)C1 (stereo unspecified)	-27%	-1	-3%	-6%	1%	1
COc1cc(NC(=O)CCc2ccccc2)nc(OC)n1	?	35*	35%	4%	?	48*
COc1ccc(-c2cn3c(C)c(C(=O)N4CCN(c5ccc(F)cc5)CC4)sc3n2)cc1	-1%	-4	6%	.	-7%	-8
COc1ccc(C(=O)c2sc(Nc3ccc(NC(C)=O)cc3)nc2C)cc1	.	0	-20%	.	-17%	12
Cc1ccc(CC(=O)NCc2nc(-c3ccccc3)no2)cc1	1%[46.1 µM]	.	-8%	-4%[46.1 µM]	.	.
CC(C)c1ccc(NC(=O)c2ccc(NS(C)(=O)=O)cc2)cc1	?	12	-6%	-9%	6.3µM*	17
O=C(Nc1csc([N+](=O)[O-])c1)Nc1c(Cl)cccc1Cl	.	1	-16%	.	-10%	-13
O=C(Nc1ccccc1-c1ccccc1)c1ccc(=O)[nH]n1	-7%	46*	52%	10%	-17%	83*
Cc1nc([N+](=O)[O-])cn1CC(=O)NCCCO	4%	-4	-12%	9%	-5%	-3
CC(=O)c1cccc(NC(=O)CCCOc2ccc(C)cc2)c1	5%	0	-12%	9%	4%	-9
COC(=O)COc1cccc(NS(=O)(=O)c2ccc(NC(C)=O)cc2)c1	1%	-6	.	0%	16%	11
O=C1CSC(=Nc2ccc(O)cc2)N1	.	-2	7%	.	8%	-8
Cc1cc(C)n2c(Nc3ccc4c(c3)OCCO4)c(C3CC3)nc2n1	.	.	-6%	.	.	.
CCNC(=S)Nc1ccc2c(c1)c(=O)n(C)n2CC=C(C)C	.	.	16%	.	.	.
C=CCc1cccc(C=NNC(=O)CN2CCN(Cc3ccccc3)CC2)c1O	?	.	.	12µM*	.	.
Nc1ccc(C23CC4CC(CC(CO)(C4)C2)C3)cc1	13%	19*	13%	6%	15%	12
O=C(Nc1ccc2nn(-c3ccccc3)nc2c1)c1cccs1	20%	35*	.	9%	-13%	73*
COc1cc(CNc2ncnc3c2[nH]c2ccc(C)cc23)cc(OC)c1	.	-1	?	.	?	-3
O=C(CSc1ncccc1-c1nc2ccccc2[nH]1)N1CCCCC1	-3%	34*	12%	5%	-5%	79*
CCC1C(C#N)=C(N)OC2=C1C(=O)CC(C)(C)C2 (stereo unspecified)	17%	-1	17%	-7%	6%	-4
CCc1cc(/C(Cc2csc(C)n2)=N/O)c(O)cc1O	?	-2	?	?	?	-24
CN(CCO)c1ccc([N+](=O)[O-])cc1C(=O)O	?	1	26%	-3%	5%	-4
COC(=O)c1ccccc1NC(=O)c1nc2nc(C)cc(C(F)F)n2n1	10%	-4	-13%	-1%	7%	-15
O=C(NC(=S)Nc1ccc(CN2CCOCC2)cc1)c1ccccc1[N+](=O)[O-]	.	13	9%	.	-3%	2
CCOc1ccc(NC(=S)Nc2ccc(OCC)cc2)cc1	?	-2	-19%	?	5%	24
COc1ccc(C(=O)NCCN2C(=O)S/C(=C\c3cccnc3)C2=O)cc1[N+](=O)[O-]	-2%[46.1 µM]	25*	3%	4%[46.1 µM]	-29%	43*
